# In the library only some 27% were active in any assay of this set; here they are far more common.
# Cav3 T inh – Cav3.2 calcium influx blockers – cell-based, Fluo-4 calcium fluorescence, FDSS, MLSMR library, primary screen | Voltage-dependent T-type calcium channel subunit alpha-1H (Homo sapiens), O95180 | 100,000 tested, 4% active | B-score at 10 µM | Cav3.2-expressing cells; hits give low values;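 active means single-dose well whose peak fluorescence ratio is a statistical outlier from its plate by either plate-standardised score or position-corrected B-score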
# CYP2C9 act – human CYP2C9 activators, primary screen, biochemical, luminescence; activation factor at 5 µM; Cytochrome P450 2C9 (Homo sapiens), P11712; recombinant CYP2C9, luciferin-H conversion; hits give high values; factor 1 = untreated enzyme, 0 = blocked; 96,000 tested, 1.4% active; AID 1024, 2008;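 active means activation factor of 2 or more for CYP2C9 at a 5 µM dose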;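 further: 0 = sulfaphenazole-blocked wells and 1 = vehicle-only wells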
# Target sequence (P11712 whole entry, looked up): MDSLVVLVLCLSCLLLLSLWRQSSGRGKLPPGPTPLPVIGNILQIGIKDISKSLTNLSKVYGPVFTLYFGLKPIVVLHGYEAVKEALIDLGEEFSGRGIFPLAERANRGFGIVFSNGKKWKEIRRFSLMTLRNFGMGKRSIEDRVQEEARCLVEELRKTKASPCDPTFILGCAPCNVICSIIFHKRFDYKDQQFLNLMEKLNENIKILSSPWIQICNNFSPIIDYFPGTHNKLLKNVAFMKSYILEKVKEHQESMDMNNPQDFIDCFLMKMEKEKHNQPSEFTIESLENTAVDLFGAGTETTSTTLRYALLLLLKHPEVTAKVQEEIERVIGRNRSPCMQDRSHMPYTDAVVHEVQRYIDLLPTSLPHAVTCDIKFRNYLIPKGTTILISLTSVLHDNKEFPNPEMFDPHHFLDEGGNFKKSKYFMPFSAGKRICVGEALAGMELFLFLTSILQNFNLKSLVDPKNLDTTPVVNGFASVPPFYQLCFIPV
# CYP2C19 inh – blockers of cytochrome P450 2C19 activity – biochemical, luminescence, ADME assay, primary screen | CYP2C19 Supersomes, luciferin-H EGE luminescence, 30 min | P33261 | AID 778, 2007 | 96,000 tested, 21% active | inhibition, % at 5 µM;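 active means CYP2C19 inhibition above a set limit at 5 µM in the primary screen, cut at about 50% in these data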;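 further: plate controls were negative control wells for no effect and 2.5 mM tranylcypromine positive control for full effect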
# CYP2C9 inhib – blockers of cytochrome P450 2C9 activity – biochemical, luminescence, ADME assay, primary screen. P11712. 96,000 tested, 20% active. inhibition, % at 5 µM. CYP2C9 Supersomes, luciferin-H conversion;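 active means blocking of liver enzyme CYP2C9 beyond about 50% at 5 µM, limit read from the data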
# CYP2C19 activ – human CYP2C19 activators, primary screen, biochemical, luminescence; recombinant CYP2C19, luciferin-H EGE luminescence; hits give high values; 0 = fully inhibited enzyme, 1 = untreated enzyme; activation factor at 5 µM; 96,000 tested, under 10 active; Cytochrome P450 2C19 (Homo sapiens), P33261;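 active means activation factor of at least 2 at 5 µM in the primary screen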;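 further: 0 = wells with 2.5 mM tranylcypromine and 1 = vehicle-only wells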
# Active calls of the source: *; x = no result shown.
SMILES,Cav3 T inh,CYP2C9 act,CYP2C19 inh,CYP2C9 inhib,CYP2C19 activ
CCCc1nc2oc3c(N4CCNCC4)ncnc3c2c2c1CCCC2,x,0.9,9,9,0.9
CCn1cnc2scc(-c3ccccc3)c2c1=O,-0.055,1,7,-3,0.9
Nc1nc2sc3c(c2c(=O)s1)CCCC3,-0.78,0.2,44,80*,0.6
CCSc1ccccc1C(=O)NCc1ccc2c(c1)OCO2,1.2,0.6,99*,37,0
COCCn1c(=S)[nH]c2cc(C(=O)NC(C)C)ccc2c1=O,-0.53,0.9,22,15,0.8
CC(C)OCCCNS(=O)(=O)c1ccc2ccccc2c1,-0.15,3.4*,39,-237,0.6
Cc1ccccc1Nc1nnc(SCc2cc([N+](=O)[O-])cc3c2OCOC3)s1,-2.5,0.4,100*,62*,0
Cc1cc(-c2nnc3sc(C4CCCCC4)nn23)n[nH]1,0.65,1,73*,2,0.3
Cc1ccc2nc3sc(C(=O)N4CCCc5ccccc54)c(N)c3cc2c1,x,0.1,87*,92*,0.1
CCc1nnc(NC(=O)c2ccc(S(=O)(=O)N(CC(C)C)CC(C)C)cc2)o1,-2.2,x,x,x,x
COc1ccc(NC(=O)C2CCCN(S(=O)(=O)c3cccnc3)C2)c(OC)c1 (stereo not given),0.35,0.8,59*,15,0.4
O=C(C1CCN(S(=O)(=O)c2cccc3nsnc23)CC1)N1CCc2ccccc2C1,1.1,1.9,27,-95,0.7
CCOC(=O)c1cc(CC)sc1NC(=O)Cc1ccsc1,-1.3,0.9,3,14,1
O=C(NCc1ccccc1C(F)(F)F)C12CN(Cc3ccccc3)CC1C(c1ccc([N+](=O)[O-])cc1)=NO2 (stereo not given),-0.34,0.6,44,37,0.6
CCOc1ccc(C(F)(F)F)cc1NC(=O)c1ccc(OC)c([N+](=O)[O-])c1,-1.6,1.1,-1,-5,1
Cc1cc(NC(=O)CSc2nnc(-c3ccc4c(c3)OCCO4)o2)no1,-0.22,0.6,49,41,0.5
CCOC(=O)C1=C(CNCCc2ccc(Cl)cc2)NC(=O)NC1c1ccc2c(c1)OCO2 (stereo not given),-4.6*,0.1,86*,89*,0.1
CCOC(=O)/C(N=Nc1ccc(Cl)cc1)=C(/O)c1ccc([N+](=O)[O-])cc1,x,1,-4,0,1
C=CCn1c(N)c(C(=O)NCc2cccnc2)sc1=S,-0.045,0.2,96*,78*,0
O=C(COC(=O)c1cccs1)Nc1ccccc1,-0.027,0.9,57*,14,0.4
O=C(CN1C(=O)c2ccccc2C1=O)NCC1CCCO1 (stereo not given),-0.27,1.1,-18,-12,1.2
CC(C)(C)c1cc(C(=O)N2CCc3ccccc32)ccn1,-0.44,0.5,72*,53*,0.3
O=C(CSc1n[nH]c(-c2ccncc2)n1)NCCc1ccccc1,0.84,0,92*,97*,0.1
CNC(=S)N1CCN(c2c(F)cc3c(=O)c(C(=O)O)cn(C4CC4)c3c2OC)CC1C (stereo not given),4.4*,0.7,4,28,1
CCOc1cccc(-c2nn3c(-c4ccco4)nnc3s2)c1,0.37,0.9,14,6,0.9
SMILES,Cav3 T inh,CYP2C9 act,CYP2C19 inh,CYP2C9 inhib,CYP2C19 activ
CCOC(=O)/C=C/c1ccccc1S(=O)(=O)NC(C)(C)C,-0.084,x,x,x,x
COc1cccc(-c2nc(CS(=O)(=O)CC(=O)NCc3ccccc3OC)c(C)o2)c1,-3.4,x,x,x,x
COc1ccc(S(=O)(=O)n2nc(-c3ccc(Cl)cc3)cc2N)cc1OC,0.58,0.2,83*,80*,0.2
CCN(CC)S(=O)(=O)c1cccc2c(N(C)C)cccc12,-2.8,1.3,57*,-34,0.4
Cc1nn(-c2cccc(Cl)c2)c2c1C(c1cccnc1)C(C#N)=C(N)O2 (stereo not given),0.86,0.7,9,26,0.9
COc1ccc(CCNS(=O)(=O)c2ccc(S(=O)(=O)N3CCCC3)cc2)cc1OC,0.13,0.4,36,57*,0.6
Cc1ccc(C(=O)CNc2ccc(Br)cc2)cc1,0.54,0.7,75*,31,0.2
CC(C)(C)C(=O)Nc1ncc(C(F)(F)F)cc1Cl,-0.039,1,17,0,0.8
CCCn1c(SCC(=O)N2c3ccccc3CCc3ccccc32)nc2c1c(=O)n(C)c(=O)n2C,0.48,1,20,0,0.8
O=C(c1ccccc1F)N1CCc2ccccc21,0.42,3.5*,62*,-250,0.4
Cc1cccc(OCC(=O)NC(=S)Nc2ccc(S(=O)(=O)NC3CCCCC3)cc2)c1,-0.77,0.1,29,93*,0.7
Cc1cc(-c2cc(N)n(-c3ccccc3)n2)c(C)n1C1CCCC1,0.84,0.6,34,38,0.7
OC1CCCN(Cc2ccccc2)C1 (stereo not given),0.2,1.1,-10,-9,1.1
CCOC(=O)C1CCN(C(c2cc3ccc(C)c(C)c3[nH]c2=O)c2nnnn2C2CCCCC2)CC1 (stereo not given),-2.2,0.1,80*,90*,0.2
CCC(=O)Nc1ccnc(-c2cccnc2)n1,0.39,0.8,65*,22,0.4
COc1cc2c(cc1NC(=O)C(C)N1CCN(S(=O)(=O)c3ccc(C)c(C)c3)CC1)oc1ccccc12 (stereo not given),-2.8,0.8,-12,16,1.1
Cc1ccc(NC(=S)NCc2cccs2)c(C)c1,-1.5,0.8,73*,16,0.3
O=C(Nc1ccc(S(=O)(=O)N2CCCC2)cc1)C1COc2ccccc2O1 (stereo not given),-1.2,x,x,x,x
Oc1ccc(-c2[nH]nc(-c3ccccc3)c2-c2nc3ccccc3[nH]2)cc1,-5.5*,1.2,-18,-15,1.2
Cc1ccccc1C(=O)N/N=C/c1ccc(OCC(=O)N2CCCCC2)cc1,-0.53,0.8,-1,24,1
C=C(C)CSc1nnc(-c2ccc(OC)cc2)n1N,0.2,1.1,-7,-7,1.1
COc1ccc(NS(=O)(=O)c2cc(C)ccc2NC(=O)c2cc(C)oc2C)cc1,-6.9*,0.8,71*,24,0.3
COCCn1c(CCC(=O)O)nc2c1c(=O)[nH]c(=O)n2CC(C)C,0.6,1.6,-5,-60,1.1
CCCNC(=O)c1cc2nc(-c3ccccc3)cc(C(F)(F)F)n2n1,0.6,x,x,x,x
CCn1cc(Br)c(C(=O)N(C)Cc2ccccc2)n1,1,1.4,92*,-40,0.1
COc1cccc(S(=O)(=O)N2CCN(c3ccccc3F)CC2)c1,-5.2,0.3,74*,67*,0.3
COc1ccc(C2/C=C\CN(C(=O)c3ccccc3)[C@H](Cc3ccccc3)C(=O)N2Cc2ccc(F)cc2)cc1 (stereo not given in full),-2.3,x,x,x,x
O=C(CCCCCN1C(=O)C2C3C=CC(C3)C2C1=O)Nc1nccs1 (stereo not given),0.16,0.8,-8,22,1.1
CC(C)[C@H]1COCCS(=O)(=O)N1Cc1ccccc1,0.97,x,x,x,x
N#CCSc1nc2ccccc2c(=O)n1CCC(=O)NC1CCCCC1,0.94,1.2,97*,-25,0

# High-throughput results deposited in PubChem BioAssay by several laboratories.
